Measurements reported in PubChem BioAssay AID651706 (NMMLSC, 2012).
Among all 2,300 compounds or so, about 55 (2%) were called active.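 Rule for the calls: active = share of green or green-and-red cells above 9 and 9% in run 1 or 4 and 3% in run 2; inactive = the rest, inconclusive results apart.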 A selection follows.

Assay: inducers of myeloid progenitor differentiation, confirmation, cell-based, GFP/Mac1 flow cytometry, cherry pick 01 (AID 651706);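 for differentiation response: plate controls were double positive share in DMSO wells for no effect and share in positive control wells for full effect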;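 for double positive cells: share of live cells carrying both lysozyme GFP and MAC1 staining after four days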
Conditions: ER-HoxA9 myeloid progenitors, stronger effect = higher value; differentiation response: GFP/Mac1 double-positive flow; double positive cells: measured here: percent double positive cells
With `C=CCNc1nnc(SCC(=O)N2CCCCC2)c2ccccc12` the differentiation response was 2.2% (inactive) and the double positive cells was 1.55%.
For `CCN(CC)C(=O)CSC(Nc1cccc(F)c1)=C(C#N)C#N`, the differentiation response was 13.7% (inactive) and the double positive cells was 0.9%.
With `Cc1nn(-c2ncccn2)c2c1C(=O)CC(C)(C)C2Br` (stereo not given) the differentiation response was 1% (inactive) and the double positive cells was 0.85%.
With `CC(C)c1nc2ccc(C(=O)O)cc2[nH]1` the differentiation response was 1.95% (inactive) and the double positive cells was 1.8%.
For `Cc1ccc(C(=O)NC2CCCC(C)C2C)cc1S(=O)(=O)N1CCCCC1` (stereo not given), the differentiation response was 4.6% (inactive) and the double positive cells was 3.95%.
In the case of `N#C/C(=C/c1ccc(N2CCCCC2)o1)C(=O)NCCc1c[nH]c2ccccc12`, the differentiation response is reported as 78.8% (inactive) and the double positive cells is reported as 5.25%.
With `CC1CCCC(NC(=O)CN2CCN(Cc3ccc(Cl)cc3)C2=O)C1C` (stereo not given) the differentiation response was 4.75% (inactive) and the double positive cells was 2.6%.
In the case of `O=C(CN1C(=O)NC(Cc2c[nH]c3ccccc23)C1=O)Nc1ccccc1C(F)(F)F` (stereo not given), the differentiation response is reported as 1.7% (inactive) and the double positive cells is reported as 1.2%.
In the case of `CC(=O)Nc1ccc(S(=O)(=O)Nc2ccc(N3CCOCC3)c(F)c2)cc1`, the differentiation response is reported as 1.45% (inactive) and the double positive cells is reported as 1%.
For `O[C@H]1CN(Cc2cccs2)[C@@H](c2ccc(Cl)cc2)C[C@@H]1n1cc(C2CC2)nn1`, the differentiation response was 1.4% (inactive) and the double positive cells was 1.1%.
With `COc1ccc(N(CC(=O)NC2CCCCCCC2)S(=O)(=O)c2c(C)nn(C)c2C)cc1` the differentiation response was 1.75% (inactive) and the double positive cells was 0.95%.
For `CC(C)(C)OC(=O)CNC(=O)c1[nH]cnc1C(=O)N[C@@H](Cc1ccccc1)C(=O)OCc1ccccc1`, the differentiation response was 1.85% (inactive) and the double positive cells was 1.95%.
With `Cn1c(CNC(=O)c2ccccc2F)nnc1SCc1ccc(F)cc1` the differentiation response was 2.7% (inactive) and the double positive cells was 1.1%.
With `CN(C(=O)c1cccc([N+](=O)[O-])c1)c1ccccc1C(=O)NCc1ccccc1` the differentiation response was 1.65% (inactive) and the double positive cells was 1.35%.
In the case of `COc1cc(N=Cc2c(O)[nH]c3ccccc23)cc(OC)c1OC`, the differentiation response is reported as 0% (inactive) and the double positive cells is reported as 0%.
With `O=C(CCCN1C(=O)CCC1=O)Nc1ccc(Cl)c(C(F)(F)F)c1` the differentiation response was 1.55% (inactive) and the double positive cells was 1.1%.
For `CC(CNc1ccc([N+](=O)[O-])cc1)NC(=O)c1ccccc1Br` (stereo not given), the differentiation response was 1.65% (inactive) and the double positive cells was 1%.
For `CC(C)C(=O)N1CCN(c2nc(-c3ccccc3)c3c(c2C#N)CC(C)(C)OC3)CC1`, the differentiation response was 1.8% (inactive) and the double positive cells was 1.6%.
In the case of `O=C(Cn1cc(-c2nnnn2-c2ccc(Cl)cc2)c(=O)c2ccccc21)c1ccccc1`, the differentiation response is reported as 3.55% (inactive) and the double positive cells is reported as 2.6%.
In the case of `CCCCSc1nc2c(c(=O)n1CC)SC(C)C2` (stereo not given), the differentiation response is reported as 1.7% (inactive) and the double positive cells is reported as 0.9%.
In the case of `Cc1cc(C)c(S(=O)(=O)NCC2CCC(C(=O)NCc3ccc4c(c3)OCO4)CC2)c(C)c1` (stereo not given), the differentiation response is reported as 3.7% (inactive) and the double positive cells is reported as 1.35%.
With `O=c1oc2ccccc2cc1-c1csc(Nc2ccc(O)cc2)n1` the differentiation response was 27.4% (inactive) and the double positive cells was 12.5%.
With `COC(=O)CN(c1cccc(C(C)=O)c1)S(C)(=O)=O` the differentiation response was 2.05% (inactive) and the double positive cells was 1.5%.
With `COc1ccc(-c2ccc(OC(=O)NC3CCS(=O)(=O)C3)cc2)cc1` (stereo not given) the differentiation response was 2.2% (inactive) and the double positive cells was 0.5%.
For `CCOC(=O)CC(=O)CSc1nc(-c2ccccc2)cc(-c2ccc(Cl)cc2)c1C#N`, the differentiation response was 1.35% (inactive) and the double positive cells was 1.15%.
For `COc1ccc(C(C(=O)NCc2ccccc2)n2c(=O)c(-c3ccccc3)nc3ccccc32)cc1` (stereo not given), the differentiation response was 29.1% (inactive) and the double positive cells was 12.2%.
For `CCOc1ccc(NC(=O)CSc2nc3c(c(=O)n2-c2ccccc2OC)SCC3)cc1`, the differentiation response was 2.25% (inactive) and the double positive cells was 1.4%.
With `COc1ccc2nc(N3CCN(C(=O)c4ccc([N+](=O)[O-])o4)CC3)sc2c1` the differentiation response was 3.05% (inactive) and the double positive cells was 0%.
In the case of `Cc1cc(NC(=O)CSc2nc(C(C)C)nc3sc4c(c23)CCC(C)C4)no1` (stereo not given), the differentiation response is reported as 1.5% (inactive) and the double positive cells is reported as 1.25%.
With `Cc1ccc(OS(=O)Nc2cccc3nccnc23)cc1` (stereo not given) the differentiation response was 1.6% (inactive) and the double positive cells was 0.85%.
For `COc1ccc(S(=O)(=O)N2CCC(C(=O)N3CCc4ccccc4C3)CC2)cc1OC`, the differentiation response was 1% (inactive) and the double positive cells was 1%.
In the case of `Cc1nn(-c2cc(Cl)ccc2N)c(=O)c2ccccc12`, the differentiation response is reported as 1.3% (inactive) and the double positive cells is reported as 1%.
For `Nc1nc(Nc2ccccc2F)nc(NC2CCCCC2)c1[N+](=O)[O-]`, the differentiation response was 51.1% (inactive) and the double positive cells was 25%.
For `COc1ccc(C(=O)N(Cc2ccccc2)c2ccc(C)cc2)cc1S(=O)(=O)N1CCOCC1`, the differentiation response was 1.9% (inactive) and the double positive cells was 0.95%.
For `CC#CC[N+](C)(C)CCCCCC`, the differentiation response was 5.9% (inactive) and the double positive cells was 3.9%.
In the case of `Fc1cccc(Cl)c1CSc1ccc(-c2ccco2)nn1`, the differentiation response is reported as 1.2% (inactive) and the double positive cells is reported as 0.8%.
In the case of `CC(C)CNC(=O)COC(=O)/C=C/c1ccccc1[N+](=O)[O-]`, the differentiation response is reported as 1.45% (inactive) and the double positive cells is reported as 1.2%.
With `COc1cccc(NC(=O)[C@H](Cc2c[nH]c3ccccc23)NC(=O)[C@@H]2Cc3ccccc3CN2)c1` the differentiation response was 5% (active) and the double positive cells was 4.8%.
With `Cc1cc(C)c(-c2csc(NC(=O)CCCc3nc4ccccc4c(=O)[nH]3)n2)c(C)c1` the differentiation response was 3.35% (inactive) and the double positive cells was 0%.
With `Cc1ccc2c(c1)C1C[N+](C)(CC(=O)c3ccccc3)CCC1N2C(=O)c1ccccc1Cl` (stereo not given) the differentiation response was 4.1% (inactive) and the double positive cells was 2.05%.
With `Clc1ccc(-c2nnc(SCc3nc4ccccc4s3)o2)cc1` the differentiation response was 1.05% (inactive) and the double positive cells was 1%.
With `CCCC(=O)Nc1c(O)c2ccccc2[nH]c1=O` the differentiation response was 1.45% (inactive) and the double positive cells was 1.1%.
For `Nc1ccc2nc3c(=O)[nH]c(=S)[nH]c3nc2c1`, the differentiation response was 11.7% (inactive) and the double positive cells was 1.75%.
In the case of `CCOC(=O)C1=C(CN2CCc3ccccc32)NC(=O)NC1c1cccc([N+](=O)[O-])c1` (stereo not given), the differentiation response is reported as 12.3% (active) and the double positive cells is reported as 8.95%.
With `Cc1ccc2nc(-c3ccccn3)cc(C(=O)Nc3ccc4c(c3)OCO4)c2c1` the differentiation response was 1.4% (inactive) and the double positive cells was 0.8%.
With `O=S(=O)(c1ccc(Br)cc1)c1nc(-c2ccccc2)oc1NCc1cccnc1` the differentiation response was 50.5% (inactive) and the double positive cells was 50.2%.
For `O=C(NC(=O)c1ccccc1)Nc1ccccc1O`, the differentiation response was 5.8% (inactive) and the double positive cells was 0.95%.
With `Cc1nc(C)c(-c2nnc(-c3cccc(S(=O)(=O)N(C)C)c3)o2)cc1C(=O)NN` the differentiation response was 4.1% (inactive) and the double positive cells was 1.3%.
For `Cc1cccc(C)c1NC(=O)CCS(=O)(=O)c1cccc2nsnc12`, the differentiation response was 2% (inactive) and the double positive cells was 1.5%.
With `CC1=C(C(N)=O)C(c2ccc3c(c2)OCO3)n2nc(-c3cccc(C)c3)nc2N1` (stereo not given) the differentiation response was 4.8% (inactive) and the double positive cells was 5.05%.
For `Cc1ccc2c(c1)c1ncn(Cc3ccc(F)cc3)c(=O)c1n2C`, the differentiation response was 2% (inactive) and the double positive cells was 0.8%.
For `CNc1nc(=O)n(C2CCCO2)cc1C` (stereo not given), the differentiation response was 2.7% (inactive) and the double positive cells was 1.3%.
In the case of `O=S(=O)(NCc1cccnc1)c1ccc(Cl)nc1`, the differentiation response is reported as 1.35% (inactive) and the double positive cells is reported as 1.1%.
For `Cc1cccc(OCC(O)CN2CCN(CCN3C(=O)c4cccc5cccc(c45)C3=O)CC2)c1C` (stereo not given), the differentiation response was 0.25% (inactive) and the double positive cells was 0%.
With `COc1ccc(-c2nnc(SCC(=O)c3cccs3)o2)c(OC)c1` the differentiation response was 4.75% (inactive) and the double positive cells was 1.2%.
In the case of `COc1ccc(C2CC(c3cccc(OC)c3)=NN2c2ccc(S(N)(=O)=O)cc2)cc1` (stereo not given), the differentiation response is reported as 2.25% (inactive) and the double positive cells is reported as 1.4%.
In the case of `CCOC(=O)c1c(-c2cccc(C)c2)csc1NC(=O)c1c(-c2ccccc2)noc1C`, the differentiation response is reported as 0.75% (inactive) and the double positive cells is reported as 0.25%.
With `COc1ccccc1N1CCN(C(=O)c2cc(-c3ccc(Br)cc3)on2)CC1` the differentiation response was 1.9% (inactive) and the double positive cells was 1.65%.
In the case of `COc1cccc(NC(=S)NCc2ccccn2)c1`, the differentiation response is reported as 1.3% (inactive) and the double positive cells is reported as 1.3%.
With `O=C(Nc1cccc2ncccc12)c1ccc(-c2ccc(Cl)cc2Cl)o1` the differentiation response was 4.55% (inactive) and the double positive cells was 2.9%.
In the case of `Cc1ccc(-c2nc(C#N)c(NCCCn3ccnc3)o2)cc1`, the differentiation response is reported as 1.5% (inactive) and the double positive cells is reported as 1.1%.
With `CC(C)OC(=O)CN1C(=O)C(=O)c2ccccc21` the differentiation response was 2.4% (inactive) and the double positive cells was 0.55%.
With `CC1(C)CC(=O)C2=C(C1)Nc1cc(C(=O)c3ccccc3)ccc1NC2c1ccccn1` (stereo not given) the differentiation response was 1.95% (inactive) and the double positive cells was 1.65%.
For `O[C@H]1C[C@H](c2ccc(Cl)cc2)N(Cc2cccs2)C[C@@H]1n1cc(C2CC2)nn1`, the differentiation response was 18.4% (active) and the double positive cells was 13.1%.
For `CC(=O)Nc1ccc(S(=O)(=O)Nc2ccc(N3CCCCC3)cc2)cc1`, the differentiation response was 0% (inactive) and the double positive cells was 0%.
For `Cc1cc(C)n(C(=O)c2ccc(C)c(S(=O)(=O)N3CCOCC3)c2)n1`, the differentiation response was 1.9% (inactive) and the double positive cells was 1.8%.
In the case of `C/C(=C\c1ccccc1)C1NC(=O)c2c(sc3c2CCCC3)N1` (stereo not given), the differentiation response is reported as 1.1% (inactive) and the double positive cells is reported as 0.75%.
With `CC(=O)N1c2ccc(S(=O)(=O)N3CCCC(C(=O)Nc4cccc(F)c4)C3)cc2CC1C` (stereo not given) the differentiation response was 1.45% (inactive) and the double positive cells was 0.95%.
In the case of `CCc1noc(C)c1C(=O)Nc1nc(-c2ccccc2)cs1`, the differentiation response is reported as 1.4% (inactive) and the double positive cells is reported as 1%.
In the case of `O=C(CN(c1ccccc1)S(=O)(=O)c1ccc(Cl)cc1)Nc1ccccc1C(=O)N1CCCC1`, the differentiation response is reported as 2.2% (inactive) and the double positive cells is reported as 1.4%.
With `Cc1ccc(-n2nc3cc(C)c(NC(=O)c4cccnc4)cc3n2)cc1` the differentiation response was 5.4% (inactive) and the double positive cells was 1.05%.
In the case of `CCC1CCCCN1CCCNC(=O)Cn1nc(-c2ccccc2)ccc1=O` (stereo not given), the differentiation response is reported as 3.1% (inactive) and the double positive cells is reported as 2.25%.
With `O=C(Nc1ccccc1N1CCN(c2ccccc2)CC1)c1cccc(F)c1` the differentiation response was 0.9% (inactive) and the double positive cells was 0.65%.
With `CCc1c(C)sc(NC(=O)c2cccs2)c1C(N)=O` the differentiation response was 7.25% (inactive) and the double positive cells was 5.9%.
For `CCN(CC)c1ccc(/C=N/NC(=O)CNC(=O)c2cccs2)cc1`, the differentiation response was 1.55% (inactive) and the double positive cells was 1.15%.
In the case of `CN1OC(COC(=O)c2ccc(Cl)cc2)CC1c1ccccc1` (stereo not given), the differentiation response is reported as 1.05% (inactive) and the double positive cells is reported as 0.8%.
In the case of `COc1ccccc1CNC(=O)c1cc(-c2cc(Cl)ccc2C)n[nH]1`, the differentiation response is reported as 0.15% (inactive) and the double positive cells is reported as 0%.
For `CSc1nnc(-c2ccncc2)n1CCCN1CCCC1=O`, the differentiation response was 1.75% (inactive) and the double positive cells was 1.15%.
For `CCN(CC)CC(=O)c1c[nH]c2ccc(OC)cc12`, the differentiation response was 1.4% (inactive) and the double positive cells was 0.9%.
For `CNC[C@H]1Oc2c(NC(=O)C3CCCCC3)cccc2C(=O)N([C@H](C)CO)C[C@@H]1C`, the differentiation response was 4.4% (inactive) and the double positive cells was 3.95%.
